Data: PubChem BioAssay AID1835 (Johns Hopkins Ion Channel Center, 2009)
In all, about 2,400 compounds went through this assay and about 750 (31%) were called active. The list shows a part of the results. A number with no mark means an inactive call.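 How the source made its calls: active means median signal gain over dofetilide-blocked control wells reaching their mean plus 3 SD, so readout 1 at least 0; inactive means the rest.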

The compounds below were run against Voltage-gated inwardly rectifying potassium channel KCNH2 (Homo sapiens) (UniProt Q12809) (assay: modulators restoring hERG flux under dofetilide – cell-based, thallium flux, duplicate retest, dofetilide IC70, confirmation (AID 1835)). Conditions: hERG cell line, FluxOR thallium flux, dofetilide-blocked; at 10 µM; stronger effect = higher value.
Voltage-gated inwardly rectifying potassium channel KCNH2 (Homo sapiens), sequence (Q12809 whole entry, looked up): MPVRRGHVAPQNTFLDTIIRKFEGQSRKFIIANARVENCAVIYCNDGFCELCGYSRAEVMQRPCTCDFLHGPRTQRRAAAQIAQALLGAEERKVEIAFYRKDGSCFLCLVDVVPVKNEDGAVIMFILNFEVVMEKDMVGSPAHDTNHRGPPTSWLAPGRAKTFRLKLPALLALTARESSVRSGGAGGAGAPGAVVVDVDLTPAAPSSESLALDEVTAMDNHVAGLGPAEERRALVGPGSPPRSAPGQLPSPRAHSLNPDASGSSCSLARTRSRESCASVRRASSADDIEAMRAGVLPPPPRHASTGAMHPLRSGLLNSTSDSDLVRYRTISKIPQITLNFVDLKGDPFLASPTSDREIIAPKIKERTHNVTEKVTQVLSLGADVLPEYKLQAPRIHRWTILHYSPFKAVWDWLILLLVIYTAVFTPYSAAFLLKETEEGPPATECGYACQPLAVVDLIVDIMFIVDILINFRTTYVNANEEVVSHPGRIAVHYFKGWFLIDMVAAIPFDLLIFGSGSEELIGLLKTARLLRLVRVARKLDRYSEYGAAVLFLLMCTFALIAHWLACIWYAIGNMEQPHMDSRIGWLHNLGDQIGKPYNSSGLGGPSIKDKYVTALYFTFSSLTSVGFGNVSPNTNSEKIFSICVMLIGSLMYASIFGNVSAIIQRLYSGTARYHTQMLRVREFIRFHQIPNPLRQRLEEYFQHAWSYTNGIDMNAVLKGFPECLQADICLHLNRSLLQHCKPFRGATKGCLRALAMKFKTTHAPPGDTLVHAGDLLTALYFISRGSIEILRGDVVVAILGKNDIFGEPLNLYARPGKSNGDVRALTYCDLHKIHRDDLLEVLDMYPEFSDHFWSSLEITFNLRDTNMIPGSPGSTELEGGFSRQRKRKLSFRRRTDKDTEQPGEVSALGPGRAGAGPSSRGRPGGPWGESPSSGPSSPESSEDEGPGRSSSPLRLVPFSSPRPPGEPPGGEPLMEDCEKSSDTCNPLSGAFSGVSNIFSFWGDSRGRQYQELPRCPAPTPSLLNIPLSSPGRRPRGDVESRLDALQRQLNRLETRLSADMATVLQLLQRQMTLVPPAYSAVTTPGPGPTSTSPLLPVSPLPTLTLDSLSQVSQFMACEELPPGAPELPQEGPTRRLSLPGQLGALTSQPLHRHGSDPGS

Row | Structure (SMILES) | activity increase over dofetilide control, less the hit threshold
1 | COc1cccc(NC(=O)c2cncs2)c1 | -13%
2 | CCOC(=O)N1CCN(c2c(-c3ccc(C)c(C)c3)c(=O)c2=O)CC1 | 1% (active)
3 | Cc1ccccc1NC(=O)CN1C(=O)S/C(=C\c2ccc(-c3cccc(C(=O)O)c3C)o2)C1=O | 19% (active)
4 | O=C(NC(=S)N1CCN(C/C=C/c2ccccc2)CC1)c1ccc(Cl)nc1 | -7%
5 | Cc1ccc(S(=O)(=O)Nc2c(C)[nH]c(=O)[nH]c2=O)cc1C | -13%
6 | O=C(O)CCCCn1c(SCc2ccccc2Cl)nc2ccsc2c1=O | 4% (active)
7 | O=C(Nc1ccc(Cl)c(Cl)c1)Nc1nnc(CSc2ccccc2)s1 | -10%
8 | Cc1ccc(C(=O)Sc2cccccc2=O)cc1 | 8% (active)
9 | Cc1ccc(/C=N/NC(=O)c2cc(C)oc2C)o1 | -5%
10 | CCOc1nc(-c2ccccc2)ccc1-c1noc(COC)n1 | -7%
11 | O=C(/C=C/Nc1ccc(F)cc1)c1ccco1 | -22%
12 | CSc1nc2c(c(=O)[nH]1)C(c1ccccc1Cl)CC(=O)N2 (stereo not given) | 17% (active)
13 | COc1ccccc1NC(=O)Cc1nnc(SCC(=O)Nc2nccs2)n1C | -10%
14 | Fc1ccc2c(c1)C(c1ccncc1)=NNC(c1cccnc1)=N2 | -13%
15 | COc1ccccc1NC(=S)N1CCCc2ccccc21 | -16%
16 | COc1cc(NC(=O)c2ccccc2)c(OC)cc1NC(=O)Cc1ccc(Br)cc1 | 12% (active)
17 | Cc1ccc(S(=O)(=O)N2CCOCC2)cc1NC(=O)COC(=O)c1cccnc1Cl | -15%
18 | Cc1cccc(-n2c(=S)[nH]c3sc4c(c3c2=O)CCc2ccccc2-4)c1 | -6%
19 | CCN1C(=O)C2(/C(=C(\O)c3ccc4c(c3)OCCO4)C(=O)C(=O)N2CCCOC)c2ccccc21 (stereo not given) | -11%
20 | Cc1c(C(=O)NN2CCN(C)CC2)cccc1[N+](=O)[O-] | -16%
21 | O=C(NNC(=S)NC(=O)c1sc2ccccc2c1Cl)c1ccc(Cl)cc1 | 70% (active)
22 | COc1ccc(CN(C)C(=O)c2cccc(NS(=O)(=O)c3ccccc3)c2)cc1F | -26%

Row | Structure (SMILES) | activity increase over dofetilide control, less the hit threshold
23 | CC(C)Oc1cc(S(=O)(=O)N2CCCCC2)ccc1N | -18%
24 | S=c1[nH]cnc2scc(-c3ccc(Cl)cc3)c12 | 22% (active)
25 | O=C(Nc1ccc(Cl)cc1)Nn1cnnc1 | -14%
26 | CCC(=O)Nc1ccc(C(=O)NNC(=O)c2cc([N+](=O)[O-])cc([N+](=O)[O-])c2)cc1 | -13%
27 | O=c1cc(-c2c(F)c(F)c(F)c(F)c2F)oc2ccccc12 | 2% (active)
28 | CC12CN3CC(C)(CN(C1)C3c1ccc3c(c1)OCO3)C2=O (stereo not given) | -8%
29 | CC1CCN(S(=O)(=O)c2ccc3nc(N4CCN(c5ccccc5)CC4)ccc3c2)CC1 | -22%
30 | CC1=[N+]([O-])C(C)(C)C(c2ccc(Br)cc2)=[N+]1[O-] | -3%
31 | Cc1ccc(Cn2nnc3c(=O)n(CC(=O)N4CCCc5ccccc54)cnc32)cc1 | 2% (active)
32 | CN(C)c1ccc(C(CNS(=O)(=O)c2ccc([N+](=O)[O-])cc2)N2CCCC2)cc1 (stereo not given) | -24%
33 | Cc1ccc(C(=C2C3C=CC2C2C(=O)NC(=O)C32)c2ccc(C)cc2)cc1 (stereo not given) | -15%
34 | O=S(=O)(Nc1ccc(Cc2ccncc2)cc1)c1ccc(Cl)c(Cl)c1 | -6%
35 | CC1CCc2c(sc3[nH]c(=S)n(C)c(=O)c23)C1 (stereo not given) | 82% (active)
36 | COc1ccc(OC)c(NC(=O)C(=O)NNC(=O)c2cccs2)c1 | 8% (active)
37 | Cc1[nH]c(=O)[nH]c(=O)c1S(=O)(=O)N1CCC(C(=O)NC(C)c2ccccc2)CC1 (stereo not given) | -4%
38 | O=C(Nc1cccnc1)c1ccc(COc2cc(Cl)ccc2Cl)o1 | 0% (active)
39 | CCNC(=O)NC1c2ccccc2CSc2ccccc21 (stereo not given) | -19%
40 | CCC(=O)N1c2ccc(C)cc2C2=NNC(=S)NC21O (stereo not given) | -6%
41 | CCc1ccc2nc(NC(=O)c3cc(C)on3)sc2c1 | 10% (active)
42 | Cc1ccc(OCCC(=O)OC(C)C(=O)Nc2ccc(Cl)cn2)cc1 (stereo not given) | -11%
43 | COc1ccc(NC(=O)N2CCN(c3ccc([N+](=O)[O-])cc3)CC2)cc1OC | -14%
44 | COc1ccccc1NC(=O)C1CCCN1C(=O)Nc1ccc(F)cc1 (stereo not given) | -14%

Row | Structure (SMILES) | activity increase over dofetilide control, less the hit threshold
45 | Cc1noc(C)c1CSc1ncnc2sc3c(c12)CCCCC3 | 4% (active)
46 | O=C(CN1C(=O)NC(Cc2ccccc2)C1=O)Nc1ccccc1OC(F)F (stereo not given) | -10%
47 | O=C(COC(=O)/C=C/c1ccc2c(c1)OCO2)NC1CC1 | -20%
48 | CCOC(=O)C1=NN(C(=O)c2cccc(Br)c2)C(O)(C(C)(C)C)C1 (stereo not given) | 79% (active)
49 | O=[N+]([O-])c1ccc(O)c2ncccc12 | -8%
50 | CCOC(=O)C(C)Sc1nc2c(c(-c3cccs3)c1C#N)CCC2 (stereo not given) | 1% (active)
51 | COc1cc(C2NC(=O)NC(O)(C(F)(F)F)C2C(C)=O)cc(OC)c1OC (stereo not given) | -17%
52 | Cc1ccc(O)c(C(=O)CC(=O)c2ccccc2Cl)c1 | -2%
53 | Cc1[nH]n2c(=O)cc(C(C)(C)C)nc2c1-c1ccccc1 | 14% (active)
54 | O=C(Nc1ccccc1)N1CCSc2cc(Cl)ccc21 | -1%
55 | Cc1cccc(NC(=S)N/N=C2\CC(C)(C)Oc3ccc(O)cc32)c1 | -5%
56 | COC(=O)c1ccc(NC(=S)NC(=O)c2c(-c3ccccc3)noc2C)cc1 | -15%
57 | O=C(NC(=S)Nc1ccccc1)c1cc(-c2ccccc2)nc2ccccc12 | 8% (active)
58 | Cc1nc2cc3sc(C)nc3cc2s1 | -8%
59 | Cc1cccc(OCC(=O)NC(=S)N2CCCc3ccccc32)c1 | -10%
60 | C=CCn1c(=S)[nH]c2sc3c(c2c1=O)CCCC3 | 30% (active)
61 | Oc1ccc(N2CCN(C(c3cccnc3)c3nnnn3Cc3ccccc3)CC2)cc1 (stereo not given) | 0%
62 | Cc1occc1C(=O)Nc1cccc([N+](=O)[O-])c1 | -20%
63 | O=C(CSc1nc(-c2ccccc2)nc2ccc(F)cc12)Nc1cccc(C(=O)O)c1 | -23%
64 | O=C(OCc1ccc(F)cc1)c1cc(S(=O)(=O)N2CCCCC2)ccc1N1CCOCC1 | -21%
65 | Fc1cccc2sc(Nc3nnc(-c4ccco4)o3)nc12 | 3% (active)
